# Measured values: PubChem BioAssay AID624059 (National Center for Advancing Translational Sciences (NCATS), 2012)
# Calls of active or inactive are those of the source. Calls follow the shape of the dose curve; as a rule, active = well fitted curve in the direction sought with a large enough effect; inactive = no such curve, though single readings can be large or run the other way.
# Test: qHTS for Inhibitors of Mutant Isocitrate Dehydrogenase 1 (IDH1): U87 Cytotoxicity Assay for Probe SAR
# Conditions: U87MG-IDH1 R132H viability, CellTiter-Glo luminescence, 72 h; series mostly up to 22.1 µM; activity change, negative = cytotoxicity: at the top concentration
# Text: Malignant glioblastomas (WHO grade IV), including primary and secondary glioblastomas, are among the most lethal with a median survival of one year, and unfortunately they are also the most prevalent type of brain tumors. By and large the standard of care of gliomas remains the use of the oral alkylating agent temozolomide and radiotherapy following surgical tumor resection. There is an urgent unmet medical need for novel therapeutics for gliomas. IDH mutations occur in up to 70% of grade II-IV secondary glioblastomas, and IDH1 R132H is the most prevalent mutation. […] Wild-type (WT) IDH1 catalyzes the conversion of isocitrate to -ketoglutarate with the concomitant reduction of NADP+ to NADPH. In contrast, IDH1 R132H catalyzes the conversion of alpha-ketoglutarate to 2-hydroxyglutarate (2-HG) with the concomitant oxidation of NADPH to NADP+ [5]. Recently, a second significant advancement for the field was the finding that IDH is an oncogene, and that its metabolic product 2-HG may contribute to the pathogenesis of IDH-mutated cancers. […] Although this link to cancer is tantalizing, the direct evidence of how 2-HG drives pathogenesis of gliomas and AML remains a subject of further research. The goal of this cell assay is to identify whether the small-molecule inhibitors of IDH1 R132H are cytotoxic in U87MG-IDH1 R132H cells. Compounds were screened as concentration-titration series that ranged from 50 microM to 14 nM. NIH Molecular Libraries Probe Production Network [MLPCN] NIH Chemical Genomics Center [NCGC] MLSCN Grant: R03 DA032129 PI Name: Dr. Lenny Dang
# Cells were dispensed into 96-well black solid bottom plates at 2500 cells/well (RPMI medium with 10% FBS). The plates were incubated overnight at 37 °C and 5% CO2. The media was aspirated off and fresh media (RPMI and 10% FBS) with compounds in 7-point dose response was added. The plates were incubated for 48 hours at 37 °C and 5% CO2. From each well 100 microL was removed and used for LC-MS analysis to quantitate the amount of 2-HG product. The remaining cells/media were incubated for 24 additional hours at which point 100 uL of Cell Titer Glo (Promega) was added. The plates were shaken for 10 minutes and then incubated at room temperature for 20 minutes. The luminescence was read on the ViewLux in end-point mode (0.5 sec). Concentration-response curves were fitted to the signals arising from the resulting selective ion monitoring. The concentration-response curves were then classified based on curve quality (r2), response magnitude and degree of measured activity, and compounds were subsequently categorized based on their curve class. […] Keywords: Isocitrate dehydrogenase, IDH1, IDH1 R132H, 2-HG, 2-hydroxyglutarate, AML, glioma, MLSMR, MLPCN, NIH Roadmap, qHTS, NCGC
Compound,"activity change, negative = cytotoxicity",Potency
Cc1ccccc1C(C(=O)NC1CCCC1)N(C(=O)Cn1cnc2ccccc21)c1cccc(F)c1 (stereo not drawn),18.6% (inactive),–
Cc1ccccc1C(C(=O)NC1CCCCC1)N(C(=O)Cc1cccs1)c1cccc(F)c1 (stereo not drawn),-21.8% [at 10.3 µM] (inactive),–
COc1cccc(C(C(=O)NC2CCCCC2)N(C(=O)c2cccs2)c2ccc3c(c2)OCO3)c1 (stereo not drawn),-30.4% [at 30 µM] (inactive),–
COc1ccc(N(C(=O)Cn2cnc3ccccc32)C(C(=O)NC2CCCCC2)c2ccccc2)cc1 (stereo not drawn),-6.32% [at 30 µM] (inactive),–
Cc1ccccc1C(C(=O)NC1CCCC1)N(C(=O)Cc1cccs1)c1cccc(F)c1 (stereo not drawn),6.51% (inactive),–
Cc1ccccc1C(C(=O)NC1CCCC1)N(C(=O)Cc1cccs1)c1ccccc1F (stereo not drawn),-40% [at 50 µM] (inactive),–
COc1cccc(N(C(=O)Cc2cccs2)C(C(=O)NC2CCCC2)c2ccccc2)c1 (stereo not drawn),-9% [at 50 µM] (inactive),–
Cc1ccccc1C(C(=O)NC1CCCCC1)N(C(=O)CNS(=O)(=O)c1ccccc1)c1cccc(F)c1 (stereo not drawn),–,10.1 µM (active)
O=C(NC1CCCC1)C(c1ccccc1)N(C(=O)Cc1cccs1)c1cccc(F)c1 (stereo not drawn),-5.77% [at 50 µM] (inactive),–
Cc1ccccc1C(C(=O)NC(C)(C)C)N(C(=O)Cc1cccs1)c1cccc(F)c1 (stereo not drawn),-14.4% (inactive),–
Cc1ccccc1C(C(=O)NC1CCCCC1)N(C(=O)c1ccccn1)c1cccc(F)c1 (stereo not drawn),–,11.8 µM (active)
Cc1nc(C)c(C(=O)N(c2cccc(F)c2)C(C(=O)NC2CCCCC2)c2ccccc2)s1 (stereo not drawn),-12.4% (inactive),–
COc1ccc(N(C(=O)C2COc3ccccc3O2)C(C(=O)NC2CCCCC2)c2ccccc2)cc1OC (stereo not drawn),-23.5% [at 30 µM] (inactive),–
